Calls of active or inactive are those of the source. Unless noted, how the calls were made is not given here.
Legend:
[1] = A549 cell viability effects, profiling panel, calcein-AM fluorescence, 48 h, basal (AID 1162); settings: higher = more signal; further: test concentration not given here
[2] = adipocyte viability effects, profiling panel, cell-based, 3T3-L1 adipocytes, calcein-AM fluorescence, 48 h, basal (AID 1163); settings: 3T3-L1 adipocytes viability, higher = more signal; further: test concentration not given here
[3] = HepG2 cell viability effects, profiling panel, calcein-AM fluorescence, 48 h, basal (AID 1164); settings: higher = more signal; further: test concentration not given here
[4] = MM1S cell viability effects, profiling panel, calcein-AM fluorescence, 48 h, basal (AID 1165); settings: higher = more signal;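 further: viability of MM1S multiple myeloma cells under basal unstimulated conditions; test concentration not given here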
[5] = basal RPMI8226 viability, no added stimulus, profiling panel, cell-based, calcein-AM fluorescence, 48 h, PK04 Diversity Set (AID 1166); settings: RPMI8226 myeloma viability, higher = more signal;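 further: cells grown under basal conditions without added stimulus; test concentration not given here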
[6] = basal HepG2 mitochondrial membrane potential changes, profiling panel, cell-based, JC-1 fluorescence, 24 h, 100 nL compound (AID 1167); settings: higher = more signal; further: test concentration not given here
[7] = basal 3T3-L1 adipocyte mitochondrial potential changes, profiling panel, cell-based, JC-1 fluorescence, 3T3-L1 adipocytes, 24 h, 100 nL compound (AID 1168); settings: JC-1 mitochondrial fluorescence, higher = more signal, called active from +8 up or from −8 down; further: test concentration not given here
[8] = basal RPMI8226 mitochondrial membrane potential changes, profiling panel, cell-based, JC-1 fluorescence, 24 h, 100 nL compound (AID 1169); settings: RPMI8226 myeloma, JC-1 mitochondrial potential fluorescence, higher = more signal; further: test concentration not given here
[9] = basal MM1S mitochondrial membrane potential changes, profiling panel, cell-based, JC-1 fluorescence, 24 h, 100 nL compound (AID 1170); settings: higher = more signal; further: test concentration not given here
[10] = A549 lung cancer cell viability effects, profiling panel, resazurin fluorescence, 24 h, PK04 Diversity Set (AID 1171); settings: higher = more signal, called active from +8 up or from −8 down; further: test concentration not given here
[11] = HepG2 liver cancer cell viability effects, profiling panel, resazurin fluorescence, 24 h, PK04 Diversity Set (AID 1172); settings: higher = more signal; further: test concentration not given here
[12] = basal S. cerevisiae growth modulation, no modifier, primary screen, OD600, strain BY4716, 24 h, basal condition (AID 1173); settings: OD600, 24 h, higher = more signal, called active from +8 up or from −8 down
[13] = MM1S myeloma cell viability, profiling panel, resazurin fluorescence, basal, 24 h, PK04 Diversity Set (AID 1174); settings: higher = more signal, called active from +8 up or from −8 down;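 further: MM1S multiple myeloma cell line; test concentration not given here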
[14] = molecular target: Dihydroorotate dehydrogenase (quinone), mitochondrial (Plasmodium falciparum (isolate 3D7)) (UniProt Q08210); assay: PfDHODH enzyme inhibitors, primary screen, biochemical, C-terminal His tag, absorbance 600 nm (AID 1175); settings: DCIP absorbance 600 nm, higher = more signal, called active from +8 up or from −8 down;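 further: recombinant parasite enzyme with a five histidine tag at its C terminus; test concentration not given here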
[15] = P. aeruginosa biofilm formation inhibitors, primary screen, strain PAO1, LB-PBS medium, absorbance 600 nm (AID 1176); further: test concentration not given here; settings: P. aeruginosa PAO1 growth/biofilm, A600, 12 h; higher = more signal
[16] = S. cerevisiae RM11-1a growth modifiers, primary screen, strain RM11-1a, OD600, basal, 24 h (AID 1177); settings: OD600, 24 h, higher = more signal, called active from +8 up or from −8 down;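 further: cultures grown under basal conditions with no added stressor; test concentration not given here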
[17] = E. coli acrAB mutant growth effects, primary screen, E. coli filamentation inducers, strain DRC39, OD650, 24 h (AID 1178); settings: higher = more signal, called active from +8 up or from −8 down;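 further: growth measured as culture turbidity by optical density at 650 nm; test concentration not given here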
[18] = E. coli acrAB mutant growth effects, primary screen, E. coli filamentation inducers, strain DRC39, OD650, 48 h (AID 1179);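 further: screen aims at cell division blockers that make cells filament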; settings: E. coli DRC39 delta-acrAB growth, higher = more signal, called active from +8 up or from −8 down
[19] = RPMI8226 myeloma cell viability, profiling panel, resazurin fluorescence, basal, 24 h, PK04 Diversity Set (AID 1180); settings: higher = more signal;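 further: RPMI8826 multiple myeloma cell line at 5000 cells per well; test concentration not given here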
[20] = molecular target: E3 ubiquitin-protein ligase XIAP (Homo sapiens) (UniProt P98170); assay: XIAP binders, primary screen, biophysical, small-molecule microarray, fluorescence 635 nm (AID 1181); settings: small-molecule microarray binding, higher = more signal;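 further: score merges 667 nm emission and signal to noise over triplicate slides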
Chain of E3 ubiquitin-protein ligase XIAP (Homo sapiens) (P98170 whole entry, looked up): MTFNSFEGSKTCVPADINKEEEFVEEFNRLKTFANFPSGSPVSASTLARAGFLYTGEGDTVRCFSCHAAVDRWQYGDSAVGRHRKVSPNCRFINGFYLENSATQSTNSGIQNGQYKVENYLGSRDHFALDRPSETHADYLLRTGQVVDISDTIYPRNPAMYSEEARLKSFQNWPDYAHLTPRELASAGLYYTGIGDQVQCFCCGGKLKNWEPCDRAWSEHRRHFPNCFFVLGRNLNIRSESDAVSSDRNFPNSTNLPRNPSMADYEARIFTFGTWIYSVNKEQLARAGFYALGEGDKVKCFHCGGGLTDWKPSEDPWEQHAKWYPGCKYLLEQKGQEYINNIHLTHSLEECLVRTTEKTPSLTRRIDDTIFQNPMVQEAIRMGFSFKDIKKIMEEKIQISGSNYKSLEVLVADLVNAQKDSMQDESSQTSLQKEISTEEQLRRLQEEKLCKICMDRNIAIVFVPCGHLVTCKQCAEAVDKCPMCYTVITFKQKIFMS

Chain of Dihydroorotate dehydrogenase (quinone), mitochondrial (Plasmodium falciparum (isolate 3D7)) (Q08210 whole entry, looked up): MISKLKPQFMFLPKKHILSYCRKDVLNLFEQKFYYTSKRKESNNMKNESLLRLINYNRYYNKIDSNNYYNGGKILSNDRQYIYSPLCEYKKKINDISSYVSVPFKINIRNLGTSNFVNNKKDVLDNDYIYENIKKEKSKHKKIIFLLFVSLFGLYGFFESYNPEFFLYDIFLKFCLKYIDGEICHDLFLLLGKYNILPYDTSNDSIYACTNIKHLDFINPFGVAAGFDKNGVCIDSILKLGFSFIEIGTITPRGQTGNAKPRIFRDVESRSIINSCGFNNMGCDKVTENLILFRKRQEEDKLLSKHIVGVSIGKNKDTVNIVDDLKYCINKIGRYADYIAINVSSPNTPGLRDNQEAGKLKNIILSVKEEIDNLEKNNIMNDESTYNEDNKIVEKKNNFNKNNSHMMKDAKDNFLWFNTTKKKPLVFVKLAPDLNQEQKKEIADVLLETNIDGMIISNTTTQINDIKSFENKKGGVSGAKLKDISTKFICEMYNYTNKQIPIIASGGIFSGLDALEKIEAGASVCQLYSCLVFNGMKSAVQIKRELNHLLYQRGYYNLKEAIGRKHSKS

| Structure (SMILES) | z-score [1] | z-score [2] | z-score [3] | z-score [4] | z-score [5] | z-score [6] | z-score [7] | z-score [8] | z-score [9] | z-score [10] | z-score [11] | z-score [12] | z-score [13] | composite z-score [14] | z-score [15] | z-score [16] | z-score [17] | z-score [18] | z-score [19] | composite z-score [20] |
| --- | --- | --- | --- | --- | --- | --- | --- | --- | --- | --- | --- | --- | --- | --- | --- | --- | --- | --- | --- | --- |
| [N-]=[N+]=Nc1ccccc1[C@@H]1OC(c2ccc(OCCCO)cc2)=N[C@]1(CCS(=O)(=O)c1ccccc1)C(=O)O | 0.926 | -0.149 | 0.846 | -0.57 | -1.47 | -3.18 | -1.07 (inactive) | -0.373 | -1.17 | 0.343 (inactive) | 0.97 | -0.14 (inactive) | -0.3 (inactive) | -23.4 (active) | -0.884 (inactive) | 0.82 (inactive) | 0.277 (inactive) | 0.82 (inactive) | 0.205 | 0.125 |
| COC(=O)[C@@]1(Cc2ccccc2)[C@H]2c3cc(C(=O)N(C)C)n(Cc4cc(F)c(F)c(F)c4)c3C[C@H]2CN1C(=O)c1ccccc1 | -0.749 | 0.135 | 0.545 | -2.11 | -4.67 | 0.891 | -1.35 (inactive) | -0.368 | -0.951 | -0.0085 (inactive) | 0.0126 | 0.989 (inactive) | -0.402 (inactive) | -0.258 (inactive) | -0.0019 (inactive) | 0.968 (inactive) | 0.194 (inactive) | 0.322 (inactive) | -0.963 | 0.272 |
| COc1cc2c(cc1O)C(c1ccc(CN3CCCC3)cc1)N(Cc1sc3ccccc3c1Cl)CC2 (stereo not given) | -0.42 | -0.0706 | -1.5 | -1.89 | -1.24 | -0.535 | -0.506 (inactive) | -0.105 | -0.774 | 0.835 (inactive) | -0.307 | -1.82 (inactive) | -0.527 (inactive) | -2.82 (inactive) | 0.0619 (inactive) | 0.953 (inactive) | 1.23 (inactive) | 0.25 (inactive) | -1.05 | 0.0815 |
| COc1ccc([Si](C)(C)[C@H]2[C@H](CC(=O)N3CCC[C@H]3CO)O[C@@]3(C(=O)N(c4ccccc4)c4ccccc43)[C@@H]2C)cc1 | 1.35 | 0.42 | 0.628 | 1.63 | 0.912 | 2.53 | -0.667 (inactive) | 0.421 | -0.947 | 1.63 (inactive) | 1.75 | -2.26 (inactive) | 1.55 (inactive) | 0.0873 (inactive) | 0.826 (inactive) | -1.81 (inactive) | 1.21 (inactive) | 1.49 (inactive) | 0.843 | -0.167 |
| C[N+](C)(C)CCCCNC(=O)[C@H]1C[C@H]2C(=O)N3CCC[C@H]3C(=O)N2[C@H]1c1ccc(O)cc1 | -0.814 | 0.0179 | -0.674 | -0.642 | -0.772 | -1.1 | -1.5 (inactive) | 0.0553 | -0.38 | 0.0558 (inactive) | 0.0897 | 1.06 (inactive) | -1.13 (inactive) | -30.3 (active) | 0.146 (inactive) | 0.266 (inactive) | 0.0346 (inactive) | -0.322 (inactive) | -0.977 | 0.455 |
| C=CC[C@@]1(C(N)=O)N=C(c2ccc(OCCCO)cc2)O[C@@H]1c1ccccc1N=[N+]=[N-] | 1.38 | 1.01 | 0.314 | -0.35 | -0.0394 | -0.00877 | 0.875 (inactive) | -0.327 | 0.759 | 1.02 (inactive) | 0.895 | -1.08 (inactive) | 0.694 (inactive) | 0.832 (inactive) | 0.401 (inactive) | 0.178 (inactive) | 0.951 (inactive) | -0.0342 (inactive) | 0.502 | 0.0896 |
| COCCOC(=O)N1C(=O)[C@@]2(c3ccccc31)[C@H](C(=O)N1CCCCCCC1)[C@H]1C(=O)O[C@H](c3ccccc3)[C@H](c3ccccc3)N1[C@@H]2c1ccccc1OCCO | -0.501 | 0.293 | 0.603 | -0.252 | -1.84 | -0.114 | -0.226 (inactive) | -1.1 | -1.04 | -0.467 (inactive) | -0.415 | 0.406 (inactive) | -0.89 (inactive) | -0.089 (inactive) | 3.81 (inactive) | 1.79 (inactive) | -0.38 (inactive) | 0.0795 (inactive) | -0.201 | 0.496 |
| COCCCNC(=O)[C@]1(Cc2ccccc2N=[N+]=[N-])N=C(c2ccc(OCCCO)cc2)O[C@@H]1c1ccccc1CN=[N+]=[N-] | -1.02 | 1.63 | -1.77 | -2.98 | -4.11 | 1.46 | -0.683 (inactive) | -1.2 | -0.495 | -1.2 (inactive) | -0.412 | 0.0634 (inactive) | -2.16 (inactive) | 0.0785 (inactive) | 1.83 (inactive) | -0.22 (inactive) | 2.79 (inactive) | 0.499 (inactive) | -2.01 | 0.283 |
| COc1cc(CO)cc(I)c1O[C@H]1C=C(C(=O)NCCO)C[C@@H](N(CCc2cccc(F)c2)C(=O)CCC2CCCC2)[C@@H]1O | -1.5 | 2.06 | -2.23 | -3.19 | -4.28 | -1.09 | 0.525 (inactive) | -1.2 | -1.96 | -2.26 (inactive) | -1.69 | -9.37 (active) | -3.26 (inactive) | -0.459 (inactive) | 1.99 (inactive) | 1.99 (inactive) | -0.0338 (inactive) | -0.177 (inactive) | -4.07 | 0.29 |
| C=C(/C(=C/C[C@@H](OC(=O)c1ccncc1)c1ccc(CO)o1)c1cc(C(=O)OC)ccc1OC)C(C)C | 0.621 | -0.619 | 0.486 | -2.99 | -2.18 | 0.654 | -0.369 (inactive) | -0.688 | -1.97 | -0.0675 (inactive) | -0.512 | -0.128 (inactive) | -0.51 (inactive) | -1.49 (inactive) | 0.519 (inactive) | -0.0289 (inactive) | 0.885 (inactive) | 0.64 (inactive) | -0.533 | -0.187 |
| CN1C(=O)C2C=CC(C(O)C3=C[C@H]4C[C@@H](C3)C4(C)C)N(Nc3ccc([N+](=O)[O-])cc3[N+](=O)[O-])C2C1=O (stereo not given in full) | 0.895 | -0.535 | 0.436 | 0.017 | -0.481 | -0.661 | -1.35 (inactive) | -0.46 | -1.1 | -0.227 (inactive) | -0.241 | 0.473 (inactive) | -0.569 (inactive) | -0.0042 (inactive) | 0.434 (inactive) | 1 (inactive) | -0.146 (inactive) | -0.476 (inactive) | 0.116 | 0.772 |
| CN(C)CCCC[C@@H]1NC(=O)[C@@H]2C[C@H](C(=O)NCc3ccc(F)cc3)[C@H](c3cccc(OCCO)c3)N2C1=O | 0.514 | -0.0506 | 0.554 | 0.731 | 1.02 | 2.08 | 0.544 (inactive) | 0.46 | -0.749 | -0.158 (inactive) | -0.487 | -0.889 (inactive) | 0.0458 (inactive) | -0.366 (inactive) | 0.199 (inactive) | -0.889 (inactive) | 0.797 (inactive) | 0.83 (inactive) | 0.293 | 0.0808 |
| O=C1OCC=C[C@H]2OC34C=CCN(Cc5ccccc5)C(=O)[C@H]3N(CCCO)C(=O)[C@@H]4[C@@H]12 (stereo not given in full) | -0.518 | 0.676 | -1.28 | 0.772 | 0.0919 | 0.0708 | -0.0748 (inactive) | 0.242 | 0.252 | -0.196 (inactive) | 0.0395 | -0.616 (inactive) | -0.0608 (inactive) | -1.55 (inactive) | -0.0963 (inactive) | 0.242 (inactive) | -0.658 (inactive) | 0.122 (inactive) | -0.0906 | 0.643 |
| C/C=C/[C@H](CCn1cc([C@H](O)c2ccccc2)nn1)[Si](C)(C)c1ccc(OC)cc1 | -0.0186 | -0.358 | -0.689 | -1.58 | -1.43 | -1.4 | 0.644 (inactive) | -0.569 | -0.629 | 0.22 (inactive) | 0.0881 | -0.289 (inactive) | 0.183 (inactive) | -0.393 (inactive) | 0.626 (inactive) | 0.15 (inactive) | 0.265 (inactive) | -0.0867 (inactive) | -0.187 | -0.0936 |
| C=CC[C@@]1(C(=O)OC)N=C(c2ccc(OCCCO)cc2)O[C@@H]1c1ccccc1CN=[N+]=[N-] | -0.817 | 0.358 | -1.13 | -2.7 | -3.17 | 0.195 | 1.31 (inactive) | -0.969 | -0.949 | -1.19 (inactive) | 1.09 | -12.3 (active) | -1.72 (inactive) | -0.509 (inactive) | -0.347 (inactive) | -0.712 (inactive) | 0.419 (inactive) | 0.967 (inactive) | -0.494 | -0.0868 |
| C[C@]1(C(=O)NCC(F)(F)F)c2ccccc2C(=O)N(Cc2cc(F)cc(C(F)(F)F)c2)[C@H]1c1ccc(CO)cc1 | -0.493 | 1.63 | -0.357 | -0.74 | -0.308 | 0.951 | -0.449 (inactive) | -0.494 | 0.206 | -0.557 (inactive) | 0.378 | -0.459 (inactive) | -0.191 (inactive) | -0.191 (inactive) | 1.32 (inactive) | -0.401 (inactive) | -0.0567 (inactive) | -0.376 (inactive) | 0.532 | -0.0884 |

Source: PubChem BioAssay
